The record followed here is PubChem BioAssay AID1345082 (National Center for Advancing Translational Sciences (NCATS), 2018).

Hit rate of the full screen: of about 94,000 compounds, about 4,000 (4.3%) were called active. Where a call stands in place of a potency, no number is given. Roughly 29% stayed inconclusive and do not appear here. Calls come from the whole dose curve; as a rule, active = well fitted inhibition curve with a large enough effect; inconclusive = small, poorly fitted or top-dose-only effect; inactive = no such curve, though single readings can be large or run the other way. This excerpt belongs to a sample that is enriched for actives.
Potency is the fitted concentration of half-maximal effect.

The test in a line: Cytotoxic Profiling in NIH 3T3 Cell Line of Diverse Libraries Using Quantitative High-Throughput Screening. Note: nearly all actives have a fitted effect of over 55% in size. Conditions: NIH 3T3 viability, CellTiter-Glo ATP luminescence, 48-72 h; series mostly up to 96.7 µM. In outline:
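Cytotoxicity is measured as loss of cellular ATP: NIH 3T3 cells (400/well) are exposed to compound for 48 or 72 hr at 37 °C, then CellTiter-Glo luminescence is imaged after 10 min at room temperature.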
In general terms: In ATP-based viability assays light output follows the ATP content of the culture.
Regarding `O=C(NCCc1noc(C2CCCC2)n1)c1cc(F)c(F)cc1Cl`, the Potency entry was “inactive”.
On to `O=C(c1ccccc1Cl)N1CC2(Cc3ccccc3NC2=O)C1`, for which the Potency entry was “inactive”.
The result for `O=C(NCc1ccc(F)cc1)C1COC2(CCCCC2)N1C(=O)c1ccccc1` (centres undefined) reads “inactive”.
Consider `COc1cc(SC)ccc1C(=O)N[C@@H]1C=C(C(=O)N[C@@H](Cc2cccs2)C(N)=O)C[C@@H](O)[C@@H]1O`, for which the Potency entry was “inactive”.
The result for `CN(C)CCNC(=O)C(C)(C)Oc1nn(Cc2cccc(Cl)c2)c2ccccc12` reads 10 µM (active); that for `Cn1ccnc1C(=O)N1CCCCCCNC(=O)[C@@H]2C[C@@H](C(=O)N3CCc4ccccc4C3)C[C@@H]21`, “inactive”.
Turning to `COc1ccc(C2Cn3nnc(-c4noc(-c5sccc5C)n4)c3CO2)cc1` (centres undefined), the Potency entry was “inactive”.
The result for `Cc1noc(C)c1[S+](=O)([O-])N1CCC2(CC(C(C)C)=NO2)C1` (centres undefined) reads “inactive”; that for `Cn1ncc2c(C(=O)N3CCC(c4ccccc4)CC3)cc(-c3ccc(F)cc3)nc21`, 39.8 µM (active).
The result for `O=C(NCc1nc(-c2ncccn2)no1)[C@H]1CNC[C@@H](C(=O)N2CCCC2)C1` reads “inactive”; that for `CC(C)NC(=O)C1(CCO)CC12CCOCC2` (centres undefined), “inactive”; that for `CC(C)(C)c1coc([C@@H]2COCCN2C2CCC2)n1`, “inactive”.
The result for `Cc1nc(N2CCC(NC(=O)c3ccc4c(c3)OCO4)CC2)cc(C(F)(F)F)n1` reads “inactive”.
As for `COCCOCC(=O)N1CCC2(CC1)CC(N(C(=O)c1ccccc1)C1CC1)CCO2` (centres undefined), the Potency entry is “inactive”.
The result for `COC(=O)c1ccc(CN2C(=O)[C@@H]3C[C@@H](O)CN3C3(CN(Cc4cccc(F)c4)C3)C2=O)cc1` reads “inactive”; that for `O=C(NCc1ccc(F)cc1)C1CCN(c2nccc(Nc3ccccc3F)n2)CC1`, 44.7 µM (active).
The result for `Cc1ccc(-c2cc3c(=O)n(CCNC(=O)Cc4c[nH]c5ccccc45)ccn3n2)cc1C` reads “inactive”; that for `Cc1ncnc(N2CCC(Oc3ccc4ccccc4c3)(C(=O)O)CC2)c1C`, “inactive”; that for `COc1ccc(-c2cccc(C(=O)N3CCC(NC(=O)c4ccc(C(F)(F)F)cc4)CC3)c2)nn1`, “inactive”.
`COc1ccc(-c2ncc3c(n2)OCCN(Cc2ccccc2)C3=O)cn1`: the Potency was 35.5 µM (active).
For `COc1ccc(-c2noc(-c3nnn4c3COC(c3ccc(Cl)cc3)C4)n2)c(OC)c1` (centres undefined), the Potency result was “inactive”.
The result for `COc1ccc(-c2cccc(C(=O)N3CCN(C(=O)Cc4cccc(Cl)c4)CC3)c2)nn1` reads “inactive”; that for `O=C(O)[C@]12CCCN(Cc3ncc[nH]3)[C@@H]1CCN(Cc1ccncc1)C2`, “inactive”; that for `Cc1ccnc(N2CC[C@@H]3[C@@H](CCC(=O)N3CCc3ccccn3)C2)n1`, “inactive”.
`O=C(NCC1CC1)c1nc2c(o1)CCN(CCc1ccccc1)CC2`: the Potency result is “inactive”.
The result for `COc1ccc(C(=O)N2CCCN(C(=O)C3CC3)C(c3ccccc3)CC(=O)NCC2)cn1` (centres undefined) reads “inactive”; that for `Cc1ccc(-c2noc([C@@H]3Cc4nc[nH]c4CN3Cc3cccc(C#N)c3)n2)cc1`, 100 µM (active); that for `COc1ccc(-c2noc(-c3nnn4c3COC(c3ccc(F)cc3)C4)n2)cc1` (centres undefined), “inactive”.
Consider `O=c1[nH]c(C2CCN(Cc3ccccc3)CC2)nc2ccc(F)cc12`, for which the Potency result is “inactive”.
The result for `O=C(c1cn[nH]c1)N1CC2(CN(Cc3cccc(Cl)c3)CC2COc2ccccc2)C1` (centres undefined) reads 79.4 µM (active); that for `COc1cc(NC(=O)Cn2nc3n(c2=O)CCCCC3)cc(OC)c1OC`, “inactive”.
The result for `O=C(NCc1cccnc1)C1CCC(=O)N1C1CCNCC1` (centres undefined) reads “inactive”.
For `CCn1cc(Cl)c(C(=O)N2CCCn3cc(-c4ccccc4)nc32)n1`, the Potency result was “inactive”.
The result for `Cc1nc(CCNC(=O)C2CCCN(c3nc(-c4ccccc4)nc4c3CCC4)C2)n[nH]1` (centres undefined) reads “inactive”; that for `CCOc1ccc(NC(=O)C2(Cc3cccnc3)CCCCC(=O)N2)cc1` (centres undefined), “inactive”.
Take `CC(C)N1CC2(C1)C(=O)N(Cc1cccc(Cl)c1)C(=O)[C@@H]1C[C@@H](O)CN12`: the Potency entry is “inactive”.
The result for `COc1ccc2nc3n(c2c1)[C@@H](CNC(=O)c1cnccn1)COC3` reads “inactive”.
Consider `Cc1nc(-c2c3n(c(=O)n(CC(=O)Nc4ccccc4C)c2=O)CCCCC3)no1`, for which the Potency entry is “inactive”.
The result for `COc1ccc(-c2cccc(C(=O)NC3CC3)c2)nn1` reads “inactive”; that for `O=c1cc(-c2cccnc2)oc2c(-c3cccc(CO)c3)nccc12`, 31.6 µM (active).
The result for `Cn1ncc2c(C(=O)NCc3ccc(F)cc3)cc(-c3cccc(C(F)(F)F)c3)nc21` reads “inactive”.
Take `COc1ccccc1-c1cnc(NC(=O)c2ccc(Cl)cc2)c2c1CCO2`: the Potency is 79.4 µM (active).
The result for `CN(Cc1cccc(C(F)(F)F)c1)Cc1cccc(C(F)(F)F)c1` reads “inactive”.
Consider `NC(=O)c1cccc(-c2ncc3c(n2)OCCN(c2cccc(C(F)(F)F)c2)C3=O)c1`, for which the Potency was 15.8 µM (active).
Consider `CC(=O)N1CCC(C(=O)NCC2CCN(c3cc(-c4ccc(C)cc4)[nH]n3)CC2)CC1`, for which the Potency result is “inactive”.
The result for `CCC(CC)NC(=O)C1Cn2cccc2C(=O)N1Cc1cccnc1` (centres undefined) reads “inactive”; that for `CC(C)CNc1ncnc2c1CN(C1CCC1)C(=O)CN2C`, “inactive”.
The result for `CN(CC1CCOCC1)C(=O)Cc1ccsc1` reads “inactive”.
Consider `CC(=O)N1CCC(N[C@H]2C[C@@H](Cc3cc(CN(C)c4ccccc4)on3)C2(C)C)CC1`, for which the Potency was 89.1 µM (active).
The result for `CC(=O)N[C@@H]1CN(Cc2cn[nH]c2-c2ccc(F)cc2)C[C@H]1CO` reads “inactive”.
As for `Cc1nc(C(=O)N2CC[C@H](N3CCN(C)CC3)[C@H](CCCO)C2)cs1`, the Potency result is “inactive”.
In the case of `Fc1ccc(CN2CCOC[C@H]2c2ncc(-c3cccnc3)[nH]2)cc1`, the Potency result was “inactive”.
As for `COC[C@H]1NC(=O)CC[C@H]1C(=O)NCc1cccc(C(F)(F)F)c1`, the Potency result is “inactive”.
The result for `CS(=O)(=O)N1C[C@H]2CCN(C(=O)c3ccc(=O)[nH]c3)C[C@H]21` reads “inactive”; that for `CC(=O)NC1CC2(CCN(C(=O)Cc3c[nH]c4ccccc34)CC2)c2ccccc21` (centres undefined), “inactive”.
The result for `COc1ccccc1C(=O)N1CCC2(C1)C(=NC1CCCCC1)NC(=O)N2c1cccnc1` (centres undefined) reads “inactive”; that for `O=C1CC(c2ccccc2)N(Cc2cn[nH]c2-c2ccc(F)cc2)CCCCCN1` (centres undefined), 39.8 µM (active); that for `CC(=O)N1C[C@@H]2CCCN3CCC[C@@H]([C@H]23)[C@H]1CCCC(=O)NCc1cc(F)cc(F)c1`, “inactive”.
The result for `CC(=O)N1CCCC1C(=O)N1CCC(c2ccccc2)CC1` (centres undefined) reads “inactive”; that for `CCCNc1cc(N2CCC(CCC(=O)Nc3ccc(C)cc3)CC2)ncn1`, “inactive”; that for `CCOc1ccc(NC(=O)C2CN(S(C)(=O)=O)CC23CCCCC3)cc1` (centres undefined), “inactive”.
For the molecule `O=C1Nc2ccc(-c3ccccc3F)cc2C(=O)N2CCN(C(=O)c3cccs3)C[C@H]12`, the Potency entry is “inactive”.
The result for `Cc1cnc(CCNS(=O)(=O)Cc2ccccc2F)n1Cc1ccccc1` reads “inactive”.
For the molecule `COc1ccccc1N1CCN(C(=O)C2CCCN(C(=O)c3ccccc3)CCC(=O)NCC2)CC1` (centres undefined), the Potency entry is “inactive”.
The result for `CC(C)NC(=O)NC[C@H]1O[C@@H]2C[C@@H](CC(=O)NCc3nccn3C)O[C@@H]2[C@@H]1O` reads “inactive”; that for `Cc1ccccc1S(=O)(=O)N1C[C@@H]2CCCN3CCC[C@@H]([C@H]23)[C@H]1CCCC(=O)N1CCOCC1`, “inactive”; that for `COC1CCOC2(CCN(C(=O)NCc3ccc(C)cc3)CC2)C1` (centres undefined), “inactive”.
The result for `O=C1CC2(CCN(C(=O)C3CCN(C(=O)c4ccccc4Cl)CC3)CC2)Oc2ccccc2N1` reads “inactive”; that for `COC(=O)N1CCN(C(=O)c2cccc(-c3cccc(OC)c3)c2)CC1`, “inactive”; that for `COc1ccc(-c2ccc3ncc(Nc4ccc(C(F)(F)F)cc4)n3n2)cn1`, 79.4 µM (active).
The result for `CC(=O)NC1CC2(CCN(C(=O)CCC(=O)O)CC2)c2ccccc21` (centres undefined) reads “inactive”; that for `O=C(Nc1ccc2ncnc(N3CCCCC3)c2c1)c1ccc2c(c1)OCO2`, “inactive”; that for `CC(C)c1ccc(C(=O)N2C[C@@H]3CCCN4CCC[C@@H]([C@H]34)[C@H]2CCCC(=O)N2CCOCC2)cc1`, “inactive”.
For `COCc1nncn1C1CCN(C(=O)c2ccccc2F)CC1`, the Potency result was “inactive”.
For `Cc1ccc(NS(=O)(=O)c2ccccc2)c(=O)n1CC(=O)N(C)Cc1ccccc1`, the Potency result was “inactive”.
The result for `Cc1cccc(CC(=O)N2C[C@@H](CO)[C@H](c3ccccn3)C2)c1` reads “inactive”.
The result for `Cc1ccc(F)cc1S(=O)(=O)N1CCC(OC2CCN(Cc3ccccc3)CC2)CC1` reads 35.5 µM (active).
Take `O=C(NCc1ccc(C(F)(F)F)cc1)c1ccc2nnc(-c3ccc(C(F)(F)F)cc3)n2c1`: the Potency was 31.6 µM (active).
Take `CC1=C[C@@H](CN2CCN(CCO)CC2)[C@H](C(C)C)C[C@H]1Cc1nnc(-c2ccc(C)cc2)o1`: the Potency was 39.8 µM (active).
The result for `O=C(c1cnccn1)N1CCC[C@H](n2c(=O)n(CC3CC3)c3cccnc32)C1` reads “inactive”; that for `Cc1noc(C2CC3(CCN(C(=O)c4sc(C)nc4C)CC3)CN2C)n1` (centres undefined), “inactive”.
As for `C=CCNC(=O)N[C@H]1C[C@@H](C(=O)N[C@H](Cc2c[nH]c3ccccc23)C(N)=O)N(C(=O)C=C(C)C)C1`, the Potency result is “inactive”.
The result for `CN(CC1CCOCC1)C(=O)c1ccc(Cl)cc1` reads “inactive”; that for `CC(C)(C)NC(=O)N1CCCC(c2nc(CCOCC3CCOCC3)no2)C1` (centres undefined), “inactive”.
The result for `CN(CCO)CC1(O)CCCN(Cc2ccccc2F)C1=O` (centres undefined) reads “inactive”; that for `CN1CCC(NC(=O)C2CCCN(S(=O)(=O)c3ccccc3)CCC(=O)NCC2)CC1` (centres undefined), “inactive”.
The result for `COc1ccc([S+](=O)([O-])c2nnn3c2nc(NC2CCCC2)c2ccccc23)cc1` reads “inactive”; that for `Cc1ccc(-c2cc(N3CCC(CNC(=O)c4ccc(N(C)C)cc4)CC3)n[nH]2)cc1`, “inactive”.
Take `O=C(NC1CCCc2c1[nH]c1ccc(F)cc21)c1ccccn1` (centres undefined): the Potency result is “inactive”.
With `O=C(NCc1ccc2c(c1)OCO2)C1CCCN(Cc2cccc(-c3cccs3)c2)C1` (centres undefined), the Potency was 31.6 µM (active).
The result for `CC(C)NC(=O)NC1CCCN(c2ccc3nnc(C4CC4)n3n2)C1` (centres undefined) reads “inactive”.
As to `Cc1cc(C(=O)N2CCCC(Cc3noc(-c4cccnc4)n3)C2)nn1C` (centres undefined), the Potency entry was “inactive”.
As to `O=C(NCC1CN(Cc2ccccc2)CC12CN(c1ccccc1)C2)Nc1ccccc1` (centres undefined), the Potency is 39.8 µM (active).
The result for `Cc1ccc(NC(=O)NC[C@H]2O[C@@H](CC(=O)N3CCN(c4ccccc4)CC3)[C@H](O)[C@@H]2O)cc1` reads “inactive”.
